# Screening results from PubChem.
# Hits are enriched below; roughly 0.54% of the tested compounds scored in any of these assays.
# ERp5 inh: inhibitors of human ERp5; inhibition, % at 9.99 µM; ERp5 insulin aggregation, absorbance 650 nm, 90 min; 0.05% of 350,000 active; AID 651711; Q15084;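 active = mean replicate inhibition above about 25%, with every replicate also reaching it, limit read from the data, passing the limit was not always enough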
# Target sequence (Q15084 whole entry, looked up): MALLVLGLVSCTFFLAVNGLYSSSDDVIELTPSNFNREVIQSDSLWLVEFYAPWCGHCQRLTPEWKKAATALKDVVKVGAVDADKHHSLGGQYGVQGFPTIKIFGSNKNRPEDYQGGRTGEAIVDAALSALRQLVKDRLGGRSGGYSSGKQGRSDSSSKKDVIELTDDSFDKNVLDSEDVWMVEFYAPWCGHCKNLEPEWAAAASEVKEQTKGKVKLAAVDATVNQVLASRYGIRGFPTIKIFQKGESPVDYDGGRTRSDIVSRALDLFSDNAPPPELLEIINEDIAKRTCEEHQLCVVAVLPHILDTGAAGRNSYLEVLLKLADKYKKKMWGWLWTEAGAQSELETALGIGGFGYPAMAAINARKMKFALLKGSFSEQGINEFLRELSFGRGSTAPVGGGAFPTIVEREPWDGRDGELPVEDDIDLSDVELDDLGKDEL
# PvdQ acylase: P. aeruginosa PvdQ acylase inhibition; purified PvdQ acylase, fluorescence plate reader; inhibition, % at 10 µM; 0.063% of 340,000 active; AID 488965; in the data active = inhibition above about 30%, passing the limit was not always enough;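 note: 0% = vehicle neutral wells and 100% = reference inhibitor wells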
# Efflux pump inh: antifungal efflux pump inhibition, Nile Red retention. S. cerevisiae Candida pump triplex. inhibition, % at 10 µM. AID 485275. 0.44% of 330,000 active;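 active = plate passing quality check with inhibition over a set limit, or well fluorescence over plate mean plus 4 SD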;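 note: Nile Red retained in pooled yeast measured as flow cytometry median fluorescence; 0% = buffer negative control and 100% = Enniatin B positive control; higher means more Nile Red kept so more efflux inhibition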
# PDI turbidity: inhibitors of human protein disulfide isomerase; P07237; PDI insulin aggregation turbidity, A650, 90 min; AID 588391; inhibition, % at 10 µM; 0.052% of 350,000 active;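 active = mean inhibition across replicates of 30% or more, whatever share of single replicates reach that level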
# Rtt109 HAT inh: inhibitors of Candida albicans Rtt109/Vps75 histone acetyltransferase; Q5AAJ8; purified Rtt109/Vps75, ThioGlo CoA-SH fluorescence, 4 h; inhibition, % at 34.9 µM; 0.16% of 330,000 active; AID 540336;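 active = inhibition of at least 50% in every replicate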
# Yeast cmpd fluor: flagged as fluorescent in efflux inhibitor counter-screen | 4% of 1,700 active | fluorescence ratio to DMSO, % at 10 µM | shares compounds with Efflux pump inh | AID 588517 | S. cerevisiae AD/pABC3, compound fluorescence, flow cytometry;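 active = fluorescence ratio to DMSO above its plate's cutoff, the plate mean ratio plus 5 SD, cut at about 210% in these data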;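 note: unstained yeast with no Nile Red so the signal is compound autofluorescence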
# Mdr1 pump inh: blocks the Candida albicans Mdr1 efflux pump in yeast. shares compounds with Efflux pump inh. S. cerevisiae AD/CaMDR1, Nile Red efflux, flow cytometry. inhibition, % at 10 µM. 1% of 1,700 active; in the data active = inhibition above about 26%;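 note: 0% = DMSO vehicle and 100% = reference inhibitor; higher means more Nile Red retained so more efflux inhibition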
# CaCdr2 efflux inh: Candida Cdr2 efflux pump inhibition; S. cerevisiae AD/CaCDR2, Nile Red retention, flow cytometry; shares compounds with Efflux pump inh; 4% of 1,700 active; AID 588520; Nile Red retention ratio vs DMSO, % at 10 µM; in the data active = Nile Red retention ratio vs DMSO above about 190%;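 note: higher ratio means more blocking of Cdr2 efflux of the dye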
# Cdr1 pump inh: inhibitors of Candida albicans Cdr1 efflux pump. shares compounds with Efflux pump inh. S. cerevisiae AD/CaCDR1, Nile Red efflux, flow cytometry. inhibition, % at 10 µM. 1% of 1,700 active;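 active = inhibition above the screen-wide mean plus twice its standard deviation, cut at about 32% in these data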
# Active calls of the source: *; nt = no result shown.
SMILES,ERp5 inh,PvdQ acylase,Efflux pump inh,PDI turbidity,Rtt109 HAT inh,Yeast cmpd fluor,Mdr1 pump inh,CaCdr2 efflux inh,Cdr1 pump inh
CCOC(=O)C1=C(C)N=c2sc(=Cc3ccc(OCC(=O)O)cc3)c(=O)n2C1c1ccc(Cl)cc1 (stereo not given),6.1,nt,nt,0.4,nt,nt,nt,nt,nt
COc1cc(NC(=O)c2cc(-c3ccccc3)nc3c2cnn3C(C)C)cc(OC)c1OC,nt,-7.1,1.0*,-3.2,6.9,100.2,-0.2,99.3,-0.5
COc1ccccc1C#Cc1cnc2c(c1)C(=O)N([C@H](C)CO)C[C@H](C)[C@@H](CN(C)S(=O)(=O)c1cn(C)cn1)O2,-1.7,nt,nt,-4.2,nt,nt,nt,nt,nt
O=[N+]([O-])c1ccc(N2N=C(c3ccco3)CC2c2ccccc2)cc1 (stereo not given),nt,23.6,0.5*,-2.9,-15.7,99.3,0.1,95.4,-0.2
CC(C)(C)C(=O)CSc1nc2c(c(-c3cccs3)c1C#N)CCC2,1.7,-6.9,0.5*,8.5,-10.7,104.7,0.1,110.2,0.0
C[C@@H]1CN([C@@H](C)CO)C(=O)Cc2cc(NC(=O)Nc3ccc(F)cc3)ccc2O[C@H]1CN(C)C(=O)Nc1ccc2c(c1)OCO2,2.4,nt,nt,nt,nt,nt,nt,nt,nt
COCC(=O)N1CC2(C1)[C@H](c1ccc(-c3cccc(C)c3)cc1)[C@H](CO)N2C(=O)C1CC1,-2.8,nt,nt,nt,nt,nt,nt,nt,nt
C[C@H](CO)N1C[C@H](C)[C@H](CN(C)S(=O)(=O)c2cccc(F)c2)Oc2ncccc2C1=O,-1.0,nt,nt,nt,nt,nt,nt,nt,nt
C[C@@H]1CN([C@@H](C)CO)C(=O)c2cc(NC(=O)Nc3ccccc3)ccc2O[C@@H](C)CCCCO[C@@H]1CN(C)C(=O)Cc1ccccc1,-3.2,nt,nt,nt,nt,nt,nt,nt,nt
O=C(O)CCc1nc(-c2ccccc2)c(-c2ccccc2)o1,nt,nt,-0.1,nt,nt,nt,nt,nt,nt
CCOC(=O)C[N+](C)(C)CCOC1CC2CCC1(C)C2(C)C (stereo not given),nt,-4.2,0.0,-2.4,-0.4,nt,nt,nt,nt
COc1ccc(CNC(=O)c2cc3c(=O)n4ccccc4nc3n(Cc3cccnc3)c2=N)cc1,nt,4.5,0.9*,1.0,-2.0,96.2,-0.1,105.1,0.0
NC(=O)c1nsc(C(=O)N(c2ccccc2)C(C(=O)NCc2ccc(F)cc2)c2ccco2)c1N (stereo not given),2.9,1.3,0.5*,16.3,-22.0,101.7,0.0,111.6,0.0
Cc1ccc(CNS(=O)(=O)c2ccc3c(c2)CCN3C(=O)C2CCC2)cc1,-5.3,-14.5,0.1,-1.6,-5.3,101.8,-0.3,99.3,0.0
O=C(NCCSc1ccccn1)c1ccc(Cl)cc1,-1.2,-1.5,0.6,10.6,8.4,nt,nt,nt,nt
O=[N+]([O-])c1cc(/C=N\Nc2ccccn2)ccc1Cl,2.6,-2.2,0.9*,-1.1,-5.1,107.8,0.0,197.4*,-0.1
CCOC(=O)c1c(C)[nH]c(C)c1C(=O)COC(=O)/C=C/c1ccc(Cl)cc1,-3.9,-15.8,8.3*,9.1,-3.0,101.8,-0.3,101.5,-0.3
COc1ccc(/C=c2\s/c(=C/C(=O)c3ccc(C)cc3)[nH]c2=O)c(OC)c1,2.7,7.5,18.8*,-2.2,6.4,108.3,-0.2,118.4,0.0
Cc1nn2c3c(cnc2c1-c1ccccc1)C(=O)CCC3,nt,-12.1,0.6*,-3.7,-7.2,105.8,-0.1,102.9,-0.1
COc1ccc2c3c([nH]c2c1)[C@H](CO)N(C(=O)C1CCCC1)CC31CN(S(C)(=O)=O)C1,-9.9,nt,nt,nt,nt,nt,nt,nt,nt
CCOC(=O)C1=C(O)c2ccccc2C(=O)/C1=C\c1ccc(CC)cc1,nt,-9.6,0.6,2.0,1.9,nt,nt,nt,nt
C[C@H](CO)N1C[C@H](C)[C@H](CN(C)S(=O)(=O)c2cn(C)cn2)OCCCC[C@H](C)Oc2ccc(NC(=O)Nc3ccc(F)cc3)cc2C1=O,1.6,nt,nt,nt,nt,nt,nt,nt,nt
Cc1ccc(C(C(=O)NC2CCCC2)N(Cc2ccco2)C(=O)CCC(=O)Nc2cc(C)on2)cc1 (stereo not given),nt,-4.9,0.0,-6.9,25.6,86.5,0.1,95.4,-0.2
CCCNC(=O)N1CCC2(CC1)CN(C(=O)NC(C)C)[C@@H](CO)c1c2c2ccc(OC)cc2n1C,-2.0,nt,nt,nt,nt,nt,nt,nt,nt
